Assay results reported in PubChem BioAssay AID2796 (The Scripps Research Institute Molecular Screening Center, 2010).
About 8,000 (2.5%) of roughly 320,000 compounds were called active. Cut-off read from the data, not from the text of the source: active = activation above about 47%; inactive = the rest. Only a selection was taken, and actives are over-represented in it overall.

These compounds were tested against Aryl hydrocarbon receptor (Homo sapiens) (UniProt P35869) (assay: AHR activators, primary screen, cell-based, luminescence, luciferase reporter, human (AID 2796;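 note: 0% = vehicle wells and 100% = reference agonist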)). Conditions: AHR-responsive luciferase reporter cells, at 5 µM, active compounds read high.
Chain of Aryl hydrocarbon receptor (Homo sapiens) (P35869 whole entry, looked up): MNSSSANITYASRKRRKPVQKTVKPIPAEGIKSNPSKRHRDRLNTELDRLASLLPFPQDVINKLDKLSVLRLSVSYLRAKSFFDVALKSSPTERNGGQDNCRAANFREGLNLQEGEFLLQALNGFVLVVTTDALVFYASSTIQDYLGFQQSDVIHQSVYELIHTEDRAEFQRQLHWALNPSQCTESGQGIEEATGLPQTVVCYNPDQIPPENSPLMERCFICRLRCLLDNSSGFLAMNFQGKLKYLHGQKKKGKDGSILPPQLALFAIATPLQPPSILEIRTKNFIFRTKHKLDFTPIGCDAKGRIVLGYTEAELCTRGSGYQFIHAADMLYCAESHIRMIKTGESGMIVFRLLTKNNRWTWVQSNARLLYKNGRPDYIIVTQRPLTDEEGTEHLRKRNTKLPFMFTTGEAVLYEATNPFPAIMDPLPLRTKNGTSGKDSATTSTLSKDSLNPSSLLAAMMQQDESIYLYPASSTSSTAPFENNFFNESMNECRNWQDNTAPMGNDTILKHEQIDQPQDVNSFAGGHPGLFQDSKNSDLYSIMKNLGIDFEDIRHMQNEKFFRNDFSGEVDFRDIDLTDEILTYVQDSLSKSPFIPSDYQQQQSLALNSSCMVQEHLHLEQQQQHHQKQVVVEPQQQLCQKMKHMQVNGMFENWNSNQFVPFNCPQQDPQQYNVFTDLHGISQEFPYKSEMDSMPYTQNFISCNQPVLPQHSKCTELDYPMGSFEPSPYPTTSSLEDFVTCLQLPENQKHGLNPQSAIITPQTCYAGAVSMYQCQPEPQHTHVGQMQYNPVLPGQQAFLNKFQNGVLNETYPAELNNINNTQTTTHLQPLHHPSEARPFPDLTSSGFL
For `CNc1ccc([N+](=O)[O-])cc1C(=O)O`, the activation was -2.24% (inactive).
With `COc1cccc2sc(N(CCCN(C)C)C(=O)C(c3ccccc3)c3ccccc3)nc12` the activation was -0.96% (inactive).
In the case of `Cn1cc(CCC(=O)NCc2ccc3c(c2)OCO3)c2ccccc21`, the activation is reported as 8.58% (inactive).
With `Cc1cc(C(=O)NNC(=O)CCC2CCCCC2)c(C)o1` the activation was 1.65% (inactive).
`CCOC(=O)c1cc(NC(=O)c2cccnc2)ccn1` was tested, and the activation was 4.05% (inactive).
For `COc1cc(C=NNC(=O)c2cccnc2)ccc1OC(=O)c1ccccc1F`, the activation was 7.39% (inactive).
`COc1cccc(-n2cc(C(=O)O)c3ccccc3c2=O)c1` was tested, and the activation was -1.78% (inactive).
For `CCOC(=O)CSc1nc2ccc(C)cc2[nH]1`, the activation was 1.6% (inactive).
With `Cc1nc(-c2ccc([N+](=O)[O-])cc2)c(-c2ccccc2)o1` the activation was 1.84% (inactive).
In the case of `COc1ccc(/C=C/c2noc(-c3ccccc3OC(C)=O)n2)cc1`, the activation is reported as 2.04% (inactive).
With `O=C(NCc1cccnc1)C(=O)Nc1nc(-c2ccccc2)cs1` the activation was 8.85% (inactive).
In the case of `O=C(CNC(=O)Cc1ccccc1)NCC(=O)OCC(=O)c1ccccc1Cl`, the activation is reported as 22.1% (inactive).
For `COc1ccc2c(C)cc(SCC(=O)NCC3CCCO3)nc2c1` (centres undefined), the activation was 17.6% (inactive).
In the case of `CN(C)C1=NC[C@H](Cc2ccccc2)N1CCc1ccc(F)cc1`, the activation is reported as 5.16% (inactive).
With `COc1cccc(CNS(=O)(=O)c2cc3c(cc2C)n(C)c(=O)c(=O)n3C)c1` the activation was -0.05% (inactive).
`c1ccc(-c2cc(-c3ccccc3)[nH]n2)cc1` was tested, and the activation was 65.1% (active).
`Cc1ccc(C2CCN(C(=S)Nc3cccc(Cl)c3)C2)cc1` (centres undefined) was tested, and the activation was 0.22% (inactive).
`Cc1[nH]n(-c2ccccc2)c(=O)c1/C=N/NC(=O)c1ccoc1C` was tested, and the activation was 24.8% (inactive).
For `CC(NC(=O)c1cc(=O)[nH]c2ccccc12)c1ccc(F)cc1F` (centres undefined), the activation was -1.44% (inactive).
With `CCC1=C/C(=C\c2ccc3c(c2)OCO3)C(=O)S1` the activation was 1.47% (inactive).
With `COc1cccc2sc(NNC(=O)c3nc4ccccc4s3)nc12` the activation was 86.3% (active).
In the case of `Brc1ccc(Nc2c3c(nc4ncnn24)CCC3)cc1`, the activation is reported as 104% (active).
With `Cc1ccc(NC2CCCN(C(=O)CCc3cn[nH]c3)C2)cc1C` (centres undefined) the activation was 11.1% (inactive).
`CCOC(=O)N1CCC(N2Cc3cccc(C(=O)Nc4ccc(S(=O)(=O)N(CC)CC)cc4)c3C2=O)CC1` was tested, and the activation was -1.91% (inactive).
With `O=C(Nc1ccccc1)c1cc2ccccc2[nH]1` the activation was 160% (active).
For `CCOc1ccc(NC(=O)Nc2cc(C)ccc2OC)cc1`, the activation was -5.37% (inactive).
For `CCCOc1ccc(Cl)cc1Nc1nc(NCCO)nc(N2CCCC2)n1`, the activation was 12.8% (inactive).
In the case of `COc1cc2nc(Cl)nc(NCCO)c2cc1OC`, the activation is reported as -0.57% (inactive).
`NS(=O)(=O)c1ccc(N=Cc2ccc(Br)s2)cc1` was tested, and the activation was 3.54% (inactive).
For `c1ccc2c(c1)CCc1snnc1-2`, the activation was 2.81% (inactive).
For `COc1ccc(Cl)cc1C(=O)NNC(=S)NC1CCCC1`, the activation was 32.1% (inactive).
For `CCc1nc(Nc2ccc3nccnc3c2)c2oc3ccccc3c2n1`, the activation was 85.3% (active).
For `COc1ccc(OC)c(CNC(=O)CCc2nc(-c3cccs3)no2)c1`, the activation was 61.3% (active).
In the case of `O=C(CSc1ccccn1)Nc1nc2c(ccc3ccccc32)s1`, the activation is reported as 96.3% (active).
In the case of `Cc1cccc(NC(=S)Nc2ccc(Cl)c(Cl)c2)c1`, the activation is reported as 2.86% (inactive).
For `O=C(Nc1ccc2c(c1)CCC2)c1ccc(Br)s1`, the activation was 12% (inactive).
For `CC(=O)C1=C(O)C(=O)N(c2cccnc2)C1c1ccc([N+](=O)[O-])cc1` (centres undefined), the activation was -2.61% (inactive).
In the case of `C/C(=N/NC(=O)c1ccncc1)c1ccc2c(c1)OCO2`, the activation is reported as 24.8% (inactive).
In the case of `Cc1nn(-c2ccccc2)c(C)c1/C=N/NC(=O)CSc1nc2ccccc2c(=O)n1-c1ccccc1`, the activation is reported as 1.64% (inactive).
`COC(=O)c1ccc(/C=N/N2C(C)CCCC2C)cc1` (centres undefined) was tested, and the activation was -0.9% (inactive).
`Cn1nnnc1SCC(=O)Nc1sccc1C(N)=O` was tested, and the activation was -1.01% (inactive).
For `O=C(CCc1nc(-c2ccccc2)no1)Nc1cccc(C(=O)NC2CC2)c1`, the activation was 0.82% (inactive).
For `O=C(NNS(=O)(=O)c1ccc(F)cc1)C1CCCCC1`, the activation was -0.99% (inactive).
With `CCCCCC(=O)N1CCN(S(=O)(=O)c2ccc3c(c2)OCCCO3)CC1` the activation was 1.73% (inactive).
`FC(F)(F)c1cc(C(F)(F)F)c2ccc(N3CCN(c4ccccc4)CC3)nc2n1` was tested, and the activation was 3.17% (inactive).
With `COC(C[C@@H]1O[C@@H]1C(=O)[C@H](C)OCc1ccccc1)OC` the activation was -0.2% (inactive).
`COc1ccc(N2CCN(S(=O)(=O)c3cc4c5c(c3)C(C)C(=O)N5CCC4)CC2)cc1` (centres undefined) was tested, and the activation was -1.29% (inactive).
In the case of `O=C(c1ccc(F)cc1)N1CCCC(C(=O)N2CCCCC2)C1` (centres undefined), the activation is reported as -0.02% (inactive).
For `COc1cc(OC)c(NS(=O)(=O)c2cn(C)cn2)cc1Cl`, the activation was -0.48% (inactive).
`COc1ccc(S(=O)(=O)N2CCOCC2)cc1NC(=O)CSc1ncnc2ccccc12` was tested, and the activation was 13.1% (inactive).
With `CC(C)C(C(=O)NCc1ccco1)N(CC1CCCO1)C(=O)CNS(=O)(=O)c1ccc(F)cc1` (centres undefined) the activation was -0.85% (inactive).
For `CCn1c(=O)cc(SCC(=O)NCc2ccc3c(c2)OCO3)c2ccccc21`, the activation was 6.43% (inactive).
In the case of `O=C(Nc1ccc(F)cc1)c1cc2c(s1)CCCC2`, the activation is reported as 55.3% (active).
`Fc1ccc(NC(=S)N2CCc3[nH]c4ccccc4c3C2)cc1` was tested, and the activation was 5.41% (inactive).
With `C[C@H](C(=O)CC(=O)OC(C)(C)C)[C@H](O)c1ccc(C(F)(F)F)cc1` the activation was 1.94% (inactive).
`COc1ccc(COCCN2CCN(S(=O)(=O)c3ccccc3)CCC2=O)cc1` was tested, and the activation was 2.49% (inactive).
With `Nc1[nH][nH]c(=O)c1N=Nc1ccc2c(c1)OCO2` the activation was 96.5% (active).
`Fc1ccc2nc(Nc3nc4c(s3)CCCC4)sc2c1` was tested, and the activation was 49.8% (active).
In the case of `Cc1cc(O)ccc1NC1=CC(=O)CC(C)(C)C1`, the activation is reported as 15.2% (inactive).
